# Compounds with a hit are over-represented: about 19% of the library has one in this group of screens.
# DT40 TDP1 CPT: DT40-hTDP1 cell growth loss with CPT; Potency, µM (highest dose often 46.2 µM), without a hit: at the top dose activity change, negative = growth inhibition, actives largely listed as inhibitors; chicken DT40 Tdp1-/-;hTDP1 cells + 20 nM CPT, ATP luminescence, 48 h; actives 12% (n = 420,000); further: potency means the concentration at half of the fitted maximal effect; nearly all actives have a fitted effect of over 55% in size
#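 Chicken DT40 Tdp1-/- cells stably complemented with human TDP1 were seeded at 400 cells/well in medium containing 20 nM camptothecin, exposed to pin-transferred compounds, and grown at 37 °C for at least 48 hr. Viability was read as ATP luminescence.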
# HT1080-NT tox: kills 2HG-producing HT-1080-NT fibrosarcoma cells; HT-1080-NT fibrosarcoma viability, CellTiter-Glo ATP luminescence, 48 h; Potency, µM (series often up to 46.1 µM), for inactives: at the highest dose activity, negative = less viability, hits mostly cytotoxic; actives 1.6% (n = 360,000); AID 686970;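 further: NT is the 2HG producing partner of a matched IDH1 knockdown line; potency means the concentration at half of the fitted maximal effect; 0% = DMSO-treated cells and -100% = media-only wells without cells; nearly all actives have a fitted effect of over 55% in size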
#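 Read-out is CellTiter-Glo luminescence after 10 minutes at room temperature, following 48 hours' compound treatment of HT-1080-NT cells (750 cells/well, RPMI, 5% FBS, 37 degrees C).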
# IL1B secr inh: inflammasome signaling inhibition, IL-1 beta readout; activity change, % at 57.5 µM; AID 743279; actives 4.7% (n = 360,000); THP-1 LPS/ATP IL-1B secretion, AlphaLISA, 16 h; stronger effect = lower value; in the data active means activity change below about -50%; inconclusive means mostly about -30% to -49%
#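 Secreted IL-1B measured by AlphaLISA bead assay after 16 h compound exposure of THP-1 cells; compounds (final up to 57.5 uM) added 1 h before LPS (250 ng/mL) and ATP (1.25 mM) stimulation; lower signal means less secretion.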
# HT1080 IDH1KD tx: toxicity to HT-1080 IDH1 knockdown cells (counter line). HT-1080 IDH1 knockdown viability, ATP luminescence, 48 h. Potency, µM (doses to about 46.1 µM), for the others: at the top dose activity, negative = toxicity, most hits filed as cytotoxic. actives 2% (n = 360,000). AID 686971;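 further: potency means the concentration at half of the fitted maximal effect; 0% = DMSO wells and -100% = cell-free medium wells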
#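 Luminescent ATP read-out (CellTiter-Glo, 10 min at room temperature) after 48 h compound exposure at 37 °C gave viability of IDH1-knockdown HT-1080 cells. Activity was normalised to DMSO and cell-free wells, then fitted as concentration-response curves.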
# DT40 TDP1 no CPT: qHTS for Inhibitors of human tyrosyl-DNA phosphodiesterase 1 (TDP1): qHTS in cells in absence of CPT; Potency, µM (top dose mostly 46.2 µM), inactives show at the top dose activity change, negative = growth inhibition, actives largely listed as inhibitors; DT40 Tdp1-/- hTDP1 cells, no CPT, ATP luminescence, 48 h; actives 15% (n = 420,000); further: potency means the concentration at half of the fitted maximal effect; nearly all actives have a fitted effect of over 55% in size
#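 Cells were dispensed at 400 per well, compounds added by pin tool, plates incubated ≥48 hr at 37 °C, then CellTiter-Glo added for 30 min at room temperature before luminescence reading. Line: DT40 Tdp1-/- complemented with hTDP1; camptothecin omitted.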
# * = called active by the depositor; i = inactive; u = inconclusive; x = not tested or not shown. Unless noted, the call rests on the fitted dose curve; in most records, active means well fitted curve in the direction sought with a large enough effect; inconclusive means small, poorly fitted or top-dose-only effect, or another doubt; inactive means no such curve, though single readings can be large; an effect the other way counts as inactive or inconclusive. Unless noted, on the % scale 0 is the no-effect control and ±100 the full control effect.
SMILES,DT40 TDP1 CPT,HT1080-NT tox,IL1B secr inh,HT1080 IDH1KD tx,DT40 TDP1 no CPT
O=C(C1=C[C@@H](c2ccc(C(F)(F)F)cc2)C[C@@H](OCCCCO)O1)N1CCN(Cc2ccc3c(c2)OCO3)CC1,18µM*,-16%,u,-18%,u
N#CC(=C=[N-])c1nc2ccccc2nc1-[n+]1cccc(NC(=O)c2cccs2)c1,5.8µM*,-3%,19,5%,6.5µM*
COc1ccc2c(-c3ccc(OCCN4CCCCC4)cc3)c(-c3ccccc3OC)sc2c1,-104%,u,-20,u,15µM*
CC(C)C[C@H](NC(=O)c1[nH]cnc1C(=O)N[C@@H](Cc1ccccc1)C(=O)OCc1ccccc1)C(=O)OC(C)(C)C,21µM*,u,3,-21%,21µM*
CCOc1ccc(-c2nc(SCC(=O)NCCOC)c(-c3ccc(OC)c(OC)c3)[nH]2)cc1,-25%,x,x,x,u
CCN(CC(=O)Nc1c(F)cccc1F)C(=O)C1=COCCO1,-18%,9%,6,7%,-2%
CCCCN(C)C(=S)Nc1ccc(Oc2ccccc2)cc1,-25%,-3%,0,-21%,u
COc1ccc2c(c1)-c1nc(NC(=O)c3cc(OC)c(OC)c(OC)c3)sc1CC2,u,x,x,x,18µM*
O=C(O)C1C2C=CC(O2)C1C(=O)Nc1cccc(C(F)(F)F)c1 (stereo unspecified),-2%,5%,2,3%,10%
CC1Cc2ccccc2N1S(=O)(=O)c1cccc(C(=O)N2CCCCC2)c1 (stereo unspecified),21µM*,-13%,u,-9%,16µM*
CC[C@@H](C)[C@@H]1CN([C@@H](CN2CCC[C@H]2CN2C(N)=NC[C@H]2CC(C)C)C(C)C)C(=N)N1CCCC1CCCC1,u,2%,u,-1%,u
O=C(COc1ccccc1)Nc1ccc2nc(SCC(=O)N3CCOCC3)sc2c1,18µM*,x,x,x,15µM*
CC(C)(C)c1ccccc1NC(=O)Nc1nc(C(N)Cc2ccc(F)cc2)cs1 (stereo unspecified),u,u,-53*,u,21µM*
CCC(C)C(NC(=O)C1CCC(C)CC1)C(=O)NCCCN1CCCCC1CC (stereo unspecified),14%,-5%,-63*,9%,-12%
C[C@H]1CCCCO[C@H](CN(C)S(=O)(=O)c2cn(C)cn2)[C@@H](C)CN([C@@H](C)CO)C(=O)c2cc(NS(=O)(=O)c3ccccc3)ccc2O1,8%,15%,4,16%,-3%
C#CCNC(=O)C[C@@H]1C[C@@]2(C(=O)OC)CC(C)(C)CC=C2N(Cc2cccc3ccccc23)C1=O,16µM*,u,16,u,18µM*
Cn1cnc([N+](=O)[O-])c1Sc1nc(N)nc2c1ncn2C1CC(O)C(CO)O1 (stereo unspecified),u,2.3µM*,-15,1.3µM*,13µM*
CCc1nc2ccc(C(=O)NCCCN3CCCC3=O)cn2c1N(C=O)CC,0%,25%,8,21%,-8%
CCN(CC)CCNC(Cc1ccccc1)c1cccc(OC)c1 (stereo unspecified),u,-9%,-21,-6%,u
CCOC(=O)/C(C#N)=C\C1=C(N2CCOCC2)CC(C)(C)OC1,3%,10%,0,6%,0%
Cc1ccc(S(=O)(=O)CCSc2cccc(C(=O)Nc3ccccc3C(=O)O)c2)cc1,u,-19%,11,-25%,u
CCOC(=O)/C(C#N)=C/c1cc2ccccc2nc1Cl,2.8µM*,-8%,56,u,4µM*
CCOC(=O)c1sc(NC(=O)COc2ccccc2Cl)c(C(=O)OCC)c1C,-9%,x,x,x,u
O=c1c2ccccc2c(-c2n[nH]c(=S)o2)nn1Cc1ccccc1,u,1%,-8,2%,-27%
CC(=O)N1CCc2cc(Br)cc(S(=O)(=O)N3CCC(C(=O)O)CC3)c21,2%,-3%,-10,3%,-15%
SMILES,DT40 TDP1 CPT,HT1080-NT tox,IL1B secr inh,HT1080 IDH1KD tx,DT40 TDP1 no CPT
O=C(NC1CCS(=O)(=O)C1)Oc1ccccc1 (stereo unspecified),u,2%,18,7%,26µM*
NC(=O)NN=C1c2cc(S(=O)(=O)N3CCOCC3)ccc2-c2ccc(S(=O)(=O)N3CCOCC3)cc21,u,x,x,x,3%
COc1ccc2c(c1)/C(=C/c1cc(OC)c(OC)c(OC)c1)C(=O)N2,0.52µM*,5.8µM*,-6,5.8µM*,0.73µM*
CCOc1ccc(C2c3[nH]c4ccccc4c3CCN2CCCn2cccn2)cc1 (stereo unspecified),u,u,-2,u,u
COc1cc(OC)cc(C(=O)NCc2cccnc2)c1,27%,6%,0,0%,-6%
CC(C)CCNC(=O)C1CC2Cn3c(nc4cc(Cl)c(Cl)cc43)C2N1C (stereo unspecified),u,-1%,-21,-1%,23µM*
COc1ccccc1NC(=O)CSc1nnc(CC(=O)Nc2ccccc2F)n1C,-24%,-5%,47,3%,-1%
CC(=O)c1ccc(C(=O)N2CCCC(N3CCN(c4ccc(F)cc4)CC3)C2)s1 (stereo unspecified),u,10%,i,25%,u
CCOc1ccc(S(=O)(=O)NCCC(=O)N2CCN(c3ncccn3)CC2)cc1,-1%,3%,0,-3%,u
CC(C)CCn1nnnc1CN1CCN(C(c2ccccc2)c2ccccc2)CC1,u,-14%,3,0%,18µM*
CC1(C(=O)NS(=O)(=O)c2ccccc2Cl)CCN1C(=O)CCc1ccc(Cl)cc1Cl (stereo unspecified),-24%,15%,0,30%,-13%
CCOC(=O)CNC(=O)c1cc2c(=O)[nH]c3ccc(C)cc3c2s1,35%,7%,-12,16%,10%
CCCCOc1ccc(C(=O)Nc2ccc(N3CCN(C(=O)C(C)C)CC3)cc2)cc1,8.2µM*,-5%,-8,-17%,7.3µM*
Cc1ccccc1CN1CCc2c(OCC(=O)N3CCCCC3)cccc2C1=O,u,-14%,u,0%,u
O=C(CSc1nc(=O)n(CCN2CCOCC2)c2c1CCC2)Nc1ccccc1,18%,x,x,x,1%
Clc1ccc(SCc2cn3ccsc3n2)cc1,-29%,5%,-2,-1%,-20%
COc1ccc(-c2c3c(=O)n(C)c(=O)n(C)c3c3n2-c2ccccc2NC3c2ccco2)cc1 (stereo unspecified),15µM*,x,x,x,u
CCOC(=O)c1ccc(NC(=O)c2nc[nH]c2C(=O)N2CCc3ccccc3C2)cc1,12µM*,5%,-11,2%,13µM*
O=C(NCc1cccnc1)c1cc(C2CCCN(C(=O)c3cccc(O)c3)C2)on1 (stereo unspecified),0%,1%,48,24%,-14%
Cc1c(NC(=O)c2cc3ccccc3o2)c(=O)n(-c2ccccc2)n1C,-1%,14%,21,14%,0%
